Results from the supplement of paper PMC6953052.
Where “and” joins values, the source holds several entries; their conditions need not be identical. Equal values may be shown once. Where a name gives a salt, the structure may show the parent alone. Over roughly 1,700 compounds, “fraction of GFP-LC3-positive cells (≥5 vesicles/cell)” has its median near 0.43; the highest 2% begin near 0.81. This is one part of a sample in which the highest values are shown more often than they occur.

Each compound was assayed on CbCln3 Δex7/8/Δex7/8 GFP-LC3 cerebellar neuronal cells (assay: fraction of GFP-LC3-positive cells (≥5 vesicles/cell); higher = more autophagosome accumulation).
Method in brief: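 Wild-type or mutant CbCln3 cerebellar cells stably expressing GFP-LC3 were plated at 2 × 10^3 per well in 384-well plates and received ~50 nL of compound in DMSO by pin transfer, in duplicate, for 24 h at 33 °C. Hoechst 33342 and LysoTracker Red were added for the last 30 min, after which cells were fixed in 3.2% PFA and three fields per well were imaged at 10×. CellProfiler counted GFP-LC3 vesicles per cell, and out-of-focus images were excluded. The reported value is the fraction of cells reaching a vesicle-count cutoff of 5 or more, averaged over duplicates.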

Structure (SMILES) | fraction of GFP-LC3-positive cells
O[C@H]1[C@H]2[C@H](O)CCCN2C[C@H]1O [swainsonine] | 0.371
CN1Cc2c(ccc3c2OCO3)[C@@H]2[C@H]1c1cc3c(cc1C[C@@H]2O)OCO3.O [Chelidonine (+)] | 0.93
CN1CCc2cc3c(cc2[C@H]1[C@@H]1OC(=O)c2c1ccc1c2OCO1)OCO3 [Bicuculline (+)] | 0.326
CN1CCC2=C[C@H](O)[C@H]3OC(=O)c4cc5c(cc4[C@H]3[C@@H]21)OCO5 [Hippeastrine hydrobromide] | 0.407
C[C@@H]1CC([C@H](O)CC2CC(=O)NC(=O)C2)C(=O)[C@@H](C)C1 (stereo partly specified) [cycloheximide] | 0.481
C[C@@]1(CO)[C@H](O)CC[C@@]2(C)[C@H]1CC[C@H]1C[C@@H]3C[C@@]12CC[C@]3(O)CO [aphidicolin] | 0.623
CC(=O)OCC(=O)[C@H]1CC[C@H]2[C@@H]3CC[C@H]4C[C@H](O)CC[C@]4(C)[C@H]3C(=O)C[C@]12C [Alfadolone acetate] | 0.441
CCCCc1ccc(C(=O)O)nc1 [Fusaric acid] | 0.408
O=C1C=CC(=O)c2c(O)cccc21 [juglone] | 0.367
N#CC(C#N)=NNc1ccc(OC(F)(F)F)cc1 | 0.936
COc1cc2c(cc1OC)C(C)NCC2.Cl (stereo unspecified) | 0.422
Cc1nccc2c1[nH]c1cc(O)ccc12.Cl.O [Harmol hydrochloride monohydrate] | 0.441
OC(c1ccccc1)(c1ccccc1)C1CCNCC1 [Azacyclonol] | 0.306
C/C(O)=C(\C#N)C(=O)Nc1cc(Br)ccc1Br | 0.547 and 0.552
O=C(CCCN1CCC2(CC1)C(=O)NCN2c1ccccc1)c1ccc(F)cc1 [Spiperone] | 0.376
C=C1[C@@H]2CC[C@H]3[C@]4(C)C[C@H](O[C@H]5O[C@H](CO)[C@@H](OS(=O)(=O)[O-])[C@H](OS(=O)(=O)[O-])[C@H]5OC(=O)CC(C)C)C[C@@H](C(=O)O)[C@H]4CC[C@]3(C2)[C@H]1O.[K+].[K+] [Atractyloside potassium salt] | 0.314
O.O.O.O=C1OC2(c3cc(Br)c([O-])cc3Oc3c2cc(Br)c([O-])[c]3[Hg][OH])c2ccccc21.[Na+].[Na+] (stereo unspecified) [Merbromin] | 0.954
C[C@@H]1CC[C@@]2(NC1)O[C@H]1C[C@H]3[C@@H]4CC=C5C[C@@H](O)CC[C@]5(C)[C@H]4CC[C@]3(C)[C@H]1[C@@H]2C [Solasodine] | 0.378

Structure (SMILES) | fraction of GFP-LC3-positive cells
CN1C[C@H](CNC(=O)OCc2ccccc2)C[C@@H]2c3cccc4c3c(cn4C)C[C@H]21 [Metergoline] | 0.238
c1ccc(C2CC2)c(OCC2=NCCN2)c1 | 0.404
CCNC(=O)[C@H]1O[C@@H](n2cnc3c(N)ncnc32)C(O)[C@H]1O (stereo partly specified) [5'-N-Ethylcarboxamidoadenosine (NECA)] | 0.445
COc1cc2c(cc1O)C[C@H]1c3c(cc(O)c(OC)c3-2)CCN1C [Boldine] | 0.447
Cc1c(C(=O)c2cccc3ccccc23)c2cccc3c2n1[C@H](CN1CCOCC1)CO3 | 0.451 and 0.539
CC1=NCCc2c1[nH]c1cc(O)ccc21.Cl.O.O [Harmalol hydrochloride dihydrate] | 0.479
C[C@H](N)C(=O)N[C@@H](C)C(=O)N[C@@H](Cc1ccccc1)C(=O)CCl | 0.742 and 0.818
CC(=O)C(C)O.CC(Cc1ccccc1)NCCC(c1ccccc1)c1ccccc1 (stereo unspecified) [Prenylamine lactate] | 0.266
CC(C)c1c(CN(C)C(C)Cc2ccccc2)n(C)n(-c2ccccc2)c1=O (stereo unspecified) [Famprofazone] | 0.405
N#CC(C#N)=Cc1cc(O)c(O)c(O)c1 | 0.46
CC(C)(C)c1cc(C=C(C#N)C#N)cc(C(C)(C)C)c1O [tyrphostin 9] | 0.882
N#CC(C#N)=Cc1ccc(O)c(O)c1 | 0.348
CC(C)(C)c1cc(C=C(C#N)C#N)cc(C(C)(C)C)c1O | 0.718
COc1ccc(CC2c3cc(OC)c(OC)cc3CCN2C)cc1OC (racemic) [Laudanosine (R,S)] | 0.508
c1cncc([C@H]2CCCCN2)c1 [Anabasine] | 0.34
C[N+]1(C)C2CC[C@H]1C[C@@H](OC(=O)C(CO)c1ccccc1)C2.O=[N+]([O-])[O-] (stereo partly specified) [Methylatropine nitrate] | 0.451
COc1ccc(CCN2CCC(Nc3nc4ccccc4n3Cc3ccc(F)cc3)CC2)cc1 [Astemizole] | 0.587
CC[N+]1(C)CCCC(OC(=O)C(O)(c2ccccc2)c2ccccc2)C1.[Br-] (stereo unspecified) [Pipenzolate bromide] | 0.4
